Compound activity deposited in PubChem by National Center for Advancing Translational Sciences (NCATS).
NS1 inh = qHTS Assay for Inhibitors of Influenza NS1 Protein Function. 270,000 tested, 0.4% active. Potency, µM (highest dose often 46.1 µM); calls by dose curve; note: actives are rising curves; nearly all actives have a fitted effect of over 50% in size
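OD600 was taken as the measure of yeast growth restored by compound in an NS1-expressing S. cerevisiae strain. Cells had been washed out of glucose medium and diluted 1:100 into galactose -URA medium, pH 6.0.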
Giardia FBPA inh = qHTS Assay for Inhibitors of Fructose-1,6-bisphosphate Aldolase from Giardia Lamblia; A8B2U2; Potency, µM (doses to about 59.6 µM), hits mostly inhibitors; AID 2451, 2010; 290,000 tested, 0.71% active; purified Giardia FBPA; note: nearly all actives have a fitted effect of over 55% in size
Target sequence (A8B2U2 whole entry, looked up): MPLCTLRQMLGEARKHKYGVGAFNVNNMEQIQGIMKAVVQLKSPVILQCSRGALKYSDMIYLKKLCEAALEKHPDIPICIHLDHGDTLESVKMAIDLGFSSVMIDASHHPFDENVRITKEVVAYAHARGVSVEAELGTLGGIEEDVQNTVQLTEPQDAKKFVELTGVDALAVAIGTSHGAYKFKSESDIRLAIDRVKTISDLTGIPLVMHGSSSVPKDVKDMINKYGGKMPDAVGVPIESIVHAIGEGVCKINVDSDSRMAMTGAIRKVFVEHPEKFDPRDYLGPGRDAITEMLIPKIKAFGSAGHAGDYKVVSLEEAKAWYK
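Giardia FBPA (40 nM reagent) was preincubated 10 min at RT with compound (up to 57.5 uM final), then substrate plus GAPDH/TPI/NAD/arsenate coupling system with diaphorase/resazurin was added; resorufin fluorescence (525/598 nm) was read after 20 min.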
AmpC inh detg = qHTS Inhibitors of AmpC Beta-Lactamase (assay with detergent); P00811; 370,000 tested, 0.041% active; AmpC hydrolysis of nitrocefin, absorbance 480 nm, 0.01% Triton; Potency, µM (highest dose often 114 µM), hits mostly inhibitors; note: nearly all actives have a fitted effect of over 25% in size
Target sequence (P00811 whole entry, looked up): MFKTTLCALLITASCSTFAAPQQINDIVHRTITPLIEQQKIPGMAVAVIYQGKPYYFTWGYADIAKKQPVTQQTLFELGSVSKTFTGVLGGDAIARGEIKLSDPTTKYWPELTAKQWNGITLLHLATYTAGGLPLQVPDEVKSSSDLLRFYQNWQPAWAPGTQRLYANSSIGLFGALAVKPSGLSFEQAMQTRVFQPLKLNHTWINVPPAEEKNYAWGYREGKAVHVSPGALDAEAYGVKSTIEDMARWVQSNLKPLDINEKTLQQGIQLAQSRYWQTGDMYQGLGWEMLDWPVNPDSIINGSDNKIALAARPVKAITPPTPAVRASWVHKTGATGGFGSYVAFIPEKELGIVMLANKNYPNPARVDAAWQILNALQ
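20 mM phosphate pH 7.0 + 0.01% (detergent screen) or 0.0001% Triton X-100; 5.3 nM AmpC reagent; cpd preinc 15 min RT; nitrocefin (800 uM stock) to start; A480 q20 s × 4 min; Activity was normalised to no-enzyme and no-compound control wells.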
AmpC inh no detg = qHTS Inhibitors of AmpC Beta-Lactamase (assay without detergent); AID 485341, 2010; Potency, µM (series often up to 57.1 µM), actives largely listed as inhibitors; 330,000 tested, 0.52% active; AmpC nitrocefin hydrolysis, absorbance 480 nm, 0.0001% Triton; note: nearly all actives have a fitted effect of over 20% in size
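AmpC (5.3 nM in the dispensed reagent) in 20 mM phosphate pH 7.0 with 0.01% (detergent screen) or 0.0001% Triton X-100 was preincubated with compounds for 15 min at room temperature. Nitrocefin was then added from an 800 uM solution, and hydrolysis was followed at 480 nm.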
SARS PLpro yeast = qHTS of Yeast-based Assay for SARS-CoV PLP; 330,000 tested, 0.19% active; S. cerevisiae expressing SARS-CoV PLpro, growth rescue; Potency, µM (series often up to 32.9 µM), most hits filed as activators; AID 485353, 2010; calls by dose curve; note: nearly all actives have a fitted effect of over 55% in size
Large screens that a line does not name were inactive; ! = a repeat was not active. Shown are actives, neighbours in structure and some others; about 1.4% of the full set was active somewhere. Unless noted, calls come from the whole dose curve; as a rule, active = well fitted curve in the direction sought with a large enough effect; inconclusive = small, poorly fitted or top-dose-only effect, or another doubt; inactive = no such curve, though single readings can be large; an effect the other way counts as inactive or inconclusive.

CCOC(=O)N1CCC(=NNc2nc(C)cc(=O)[nH]2)CC1	none (no result: NS1 inh)
COc1cc(NC(=O)CN2C(=O)NC(C)(CC(C)C)C2=O)cc(OC)c1 (stereo not given)	AmpC inh no detg 0.891µM
COC(=O)c1ccccc1NC(=O)c1noc2c1CCC2	AmpC inh detg inconclusive
Cc1ccc2c(c1)N(C(=O)N1CCC(C(=O)NCc3cccs3)CC1)CC(C)O2 (stereo not given)	none (no result: NS1 inh, Giardia FBPA inh, AmpC inh no detg, SARS PLpro yeast)
Cc1nnc(SCc2nnc(-c3ccccc3Br)o2)n1-c1ccccc1	AmpC inh detg inconclusive, AmpC inh no detg 5.62µM
O=C(CCNS(=O)(=O)c1ccc(Cl)cc1)N1CCC2(O)CCCCC2C1 (stereo not given)	NS1 inh inconclusive, AmpC inh detg 40µM
CC(C)(C)c1nnc(NC(=O)c2ccc(Cl)nc2)s1	Giardia FBPA inh 5µM
CCOc1ccc2ccccc2c1C(=O)N[C@@H]1C(=O)N2[C@@H]1SC(C)(C)[C@@H]2C(=O)O	AmpC inh detg 5µM, AmpC inh no detg 5.6µM!
O=S(=O)(c1ccccc1)N1CCN(CC(O)COc2ccc3c(c2)CCC3)CC1 (stereo not given)	AmpC inh detg inconclusive
COc1cccc(NC(=O)c2ccc3c(c2)OCO3)c1	none
O=C(NC(c1ccccc1)c1cc(Cl)c2cccnc2c1O)c1cccnc1 (stereo not given)	Giardia FBPA inh inconclusive, SARS PLpro yeast 1.78µM
COC(=O)C1=C(C)OC(N)=C(C#N)C1c1ccc(OC)c(CSc2ccccn2)c1 (stereo not given)	AmpC inh no detg 0.22µM
COC(=O)C(C(C)=O)C1=C/C(=N\S(=O)(=O)c2ccc(C)cc2)c2ccccc2C1=O (stereo not given)	Giardia FBPA inh 12.6µM, AmpC inh detg inconclusive
CC1CCCCC1NC(=O)CN1CCN(S(=O)(=O)c2ccc(Br)s2)CC1 (stereo not given)	none (no result: NS1 inh, Giardia FBPA inh)
COC(=O)C1(C)Nc2ccccc2C(=O)N1c1ccccc1C (stereo not given)	AmpC inh detg inconclusive, AmpC inh no detg 1µM
CCOC(=O)C1=C(Cc2ccc(F)cc2)C(=O)c2ccccc2C1=O	Giardia FBPA inh 1.77µM
O=C(Nc1ccc(S(=O)(=O)Nc2nccs2)cc1)c1nn(-c2ccccc2)ccc1=O	AmpC inh detg inconclusive
O=C(Nc1cccc(NC(=O)c2cccs2)c1)c1ccc2c(c1)OCCO2	AmpC inh no detg 7.08µM
CCCCN(C(=O)c1cccc(S(=O)(=O)N2CCN(Cc3ccccc3)CC2)c1)c1ccccc1	none
CC1CCc2[nH]c3ccc(C(=O)N(C)CC(=O)Nc4ccccc4Br)cc3c2C1 (stereo not given)	AmpC inh no detg 28µM (no result: NS1 inh, Giardia FBPA inh)
COc1ccc2c(c1O)-c1cccc3c1C(C2)N(C)CC3 (stereo not given)	none (no result: AmpC inh detg, AmpC inh no detg, SARS PLpro yeast)
COc1ccc(-c2nc(CS(=O)(=O)CC(=O)Nc3ccc(Cl)cc3)c(C)o2)cc1	AmpC inh no detg 3.98µM
CCC(Oc1ccccc1)C(=O)NC1C(=O)N2C1SC(C)(C)C2C(=O)O (stereo not given)	AmpC inh detg 32µM, AmpC inh no detg 28µM
COc1cccc(S(=O)(=O)Nc2noc3ccccc23)c1	none
N#Cc1ccccc1OCC(=O)OCC(=O)c1c[nH]c2ccccc12	AmpC inh detg inconclusive (no result: NS1 inh, Giardia FBPA inh)
Cc1ccccc1-n1c(N)c(C(=O)Nc2ccc(F)cc2)sc1=S	none (no result: NS1 inh)
CSc1ccccc1NC(=O)c1noc2c1CCC2	Giardia FBPA inh inconclusive, AmpC inh detg 25.1µM
CN(Cc1c(C(=O)N/N=C/c2cccc(Cl)c2)nnn1-c1nonc1N)c1ccccc1	AmpC inh no detg 14µM, SARS PLpro yeast inconclusive
O=C(N/N=C/c1ccc[nH]1)c1cc2ccccc2cc1O	Giardia FBPA inh inconclusive, AmpC inh no detg 14.1µM
Cc1noc(C)c1CSc1nnc(-c2ccccc2)o1	AmpC inh detg inconclusive (no result: NS1 inh)
COc1cc(C=O)c([N+](=O)[O-])cc1OC	Giardia FBPA inh 5µM (no result: NS1 inh, AmpC inh detg, AmpC inh no detg, SARS PLpro yeast)
COc1ccc(S(=O)(=O)n2ccc(C(C)Oc3ccc(-c4ccccc4)c(F)c3)n2)cc1 (stereo not given)	AmpC inh no detg 0.398µM
CCOc1ccc(-c2nnc(-c3ccccc3)n2-c2ccccc2)cc1	AmpC inh no detg 5.6µM
O=S(=O)(c1ccccc1C(F)(F)F)N1CCN(CC(O)COc2ccccc2F)CC1 (stereo not given)	Giardia FBPA inh inconclusive
Cc1cc(C)c2nc(SCC(=O)N3CC(=O)Nc4ccccc43)c(C#N)cc2c1	AmpC inh no detg 3.55µM
COc1ccc2c(CC(=O)OCC(=O)Nc3ccc(S(N)(=O)=O)cc3)coc2c1	AmpC inh no detg 10µM
NC(=O)[C@@H]1CCNc2c(I)cc([N+](=O)[O-])cc2C(=O)N[C@@H](CO)C(=O)N[C@@H](Cc2ccc(O)cc2)C(=O)N1	NS1 inh 11.2µM
Cc1ccc2c(c1)NC(=O)C(CC(=O)NCCCN1CCCC1)O2 (stereo not given)	none
CC1(C)S[C@@H]2[C@H](NC(=O)[C@H](N)c3ccccc3)C(=O)N2[C@H]1C(=O)OC1OC(=O)c2ccccc21 (stereo not given in full)	AmpC inh detg 63µM, AmpC inh no detg 0.22µM (no result: NS1 inh, Giardia FBPA inh, SARS PLpro yeast)
COc1ccc(NC(=O)CS(=O)(=O)Cc2nc(-c3ccc(C)cc3)oc2C)cc1	SARS PLpro yeast inconclusive
CN(C)CCN(Cc1cc2cc3c(cc2[nH]c1=O)OCCO3)C(=S)NCC1CCCO1 (stereo not given)	none
Cc1ccc(C(=O)CC(=O)COc2ccc(Cl)cc2C)cc1	AmpC inh detg inconclusive, AmpC inh no detg 2.24µM, SARS PLpro yeast inconclusive
CCn1c(CCNC(=O)c2ccc(F)cc2)nc2ccccc21	none
CC1=CC(C)(C)N2C(=O)C(=Nc3ccc(O)cc3)c3cccc1c32	Giardia FBPA inh 12.6µM
COc1ccc(CNC(=S)Nc2ccc(OC)cc2)cc1	SARS PLpro yeast 11.2µM
C=CCN1c2ccccc2[C@]23C[C@@H](C(=O)OC)N(C(=O)CC(C)C)C2=NC(C(=O)OC)=C(C(=O)OC)[C@H]13	none
O=[N+]([O-])c1cc(CN2CCCC2)c2cccnc2c1O	NS1 inh inconclusive, Giardia FBPA inh 17.7µM, AmpC inh detg inconclusive, SARS PLpro yeast inconclusive
CCOC(=O)N1CCN(C(=O)CS(=O)(=O)c2cn(Cc3ccccc3Cl)c3ccccc23)CC1	AmpC inh detg inconclusive, AmpC inh no detg 4µM
Oc1c(Cl)cc(CN2CCCCC2)c2cccnc12	Giardia FBPA inh inconclusive
Cc1ccccc1NC1=C/C(=N\S(=O)(=O)c2ccc(C(=O)O)cc2)c2ccccc2C1=O	Giardia FBPA inh 0.794µM, AmpC inh detg inconclusive
C/C(CC(=O)Nc1cc(Cl)ccc1Cl)=N\NC(N)=S	Giardia FBPA inh inconclusive
COC(=O)c1cc2ccccc2n1Cc1ccc(Cl)nc1	none
Cc1nnc(SCC(=O)OC2CC(C)CCC2C(C)C)[nH]c1=O (stereo not given)	none
O=C(CCCCCNC(=S)Nc1ccccc1)C[N+](=O)[O-]	none (no result: NS1 inh)
O=c1[nH]c(CN2CCN(Cc3ccccc3)CC2)nc2sc3c(c12)CCC3	none (no result: Giardia FBPA inh, AmpC inh detg, AmpC inh no detg, SARS PLpro yeast)
O=C(NNS(=O)(=O)c1ccc(Cl)cc1)c1cc(-c2ccccc2)nc2ccccc12	AmpC inh no detg 28.2µM
CCc1nc(Nc2ccc(N3CCN(C(C)=O)CC3)cc2)c2oc3ccccc3c2n1	AmpC inh detg 35.5µM
COc1ccc(NC(=O)c2ccc(-c3cccc(Cl)c3C)o2)cc1	none (no result: NS1 inh, Giardia FBPA inh, AmpC inh no detg, SARS PLpro yeast)
